Rows were chosen to be rich in hits. Some 10% of all compounds tested hit in one or more screens of this group.
HEK cytotox: cytotoxic compounds in HEK 293 cells. HEK 293 viability, ATP luminescence (CellTiter-Glo), 48-72 h. Potency, µM (titrated, usually from 115 µM), without a hit: at the top dose activity change, negative = cytotoxicity, most hits filed as inhibitors. 6.6% of 94,000 active; further: on the % scale 0 is the no-effect control and ±100 the full control effect; nearly all actives have a fitted effect of over 60% in size
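Luminescence from cellular ATP, measured with CellTiter-Glo, indicates HEK 293 viability. Cells plated at 250 cells/well are treated with compound for 48 or 72 hr at 37 degree Celsius before reagent addition.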
GPT2 inh: GPT2 alanine aminotransferase inhibition | Q8TD30 | Recombinant GPT2, coupled pyruvate oxidase/HRP Amplex Red fluorescence | Potency, µM (titrated, usually from 57.7 µM), for inactives: at the highest dose activity change, negative = inhibition, usual class: inhibitors | 0.25% of 100,000 active; further: on the % scale 0 is the no-effect control and ±100 the full control effect; nearly all actives have a fitted effect of over 60% in size
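Fluorescence read-out: pyruvate from GPT2 turnover coupled to pyruvate oxidase, HRP and Amplex Red (0.2mM ThPP, 0.2U/mL PO and HRP, 50uM Amplex final). Substrates 250uM a-KG, 2mM L-alanine; enzyme 10ng/uL; 30 min RT.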
FLuc inh: blocks purified firefly luciferase enzyme activity; P08659; purified P. pyralis luciferase, luminescence, biochemical; Potency, µM (doses to about 115 µM), usual class: inhibitors; 2.5% of 76,000 active; AID 1347043; further: on the % scale 0 is the no-effect control and ±100 the full control effect; nearly all actives have a fitted effect of over 65% in size
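Cell-free enzyme assay, 10nM P. pyralis luciferase, luciferin and ATP each at 10uM. Inhibition profiled over a 6-point titration, read as luminescence.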
NPR1 antag: antagonists of human natriuretic peptide receptor Npr1; HEK293 hNpr1 GloSensor cGMP, ANP-stimulated luminescence; Potency, µM (titrated, usually from 46.3 µM), without a hit: at the highest dose activity change, negative = inhibition, actives largely listed as inhibitors; 1.6% of 76,000 active; P16066; calls by dose curve; further: on the % scale 0 is the no-effect control and ±100 the full control effect; nearly all actives have a fitted effect of over 60% in size
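HEK293 cells stably expressing human Npr1 and cGMP GloSensor pGS-40F, loaded 2 h with 2% GloSensor reagent, given compound 30 min at room temperature. Luminescence read before and 20 min after 0.1 nM hNppA.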
NIH3T3 tox: cytotoxic compounds in NIH 3T3 cells | Potency, µM (series often up to 96.7 µM), inactives show at the top dose activity change, negative = cytotoxicity, hits mostly inhibitors | 4.3% of 94,000 active | AID 1345082 | NIH 3T3 viability, CellTiter-Glo ATP luminescence, 48-72 h; further: on the % scale 0 is the no-effect control and ±100 the full control effect; nearly all actives have a fitted effect of over 55% in size
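Cytotoxicity was measured by CellTiter-Glo ATP luminescence after 48 or 72 h compound exposure at 37 °C. Mouse NIH 3T3 fibroblasts were seeded at 400 cells/well and dosed by 23 nL pin transfer.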
NPR1 antag cnf: hNpr1 antagonism, confirmation assay; shares compounds with NPR1 antag; Potency, µM (top dose mostly 57.6 µM), for inactives: at the highest dose activity change, negative = inhibition, hits mostly inhibitors; 76% of 1,400 active; HEK293 hNpr1 cGMP GloSensor luminescence, ANP-stimulated; calls by dose curve; further: nearly all actives have a fitted effect of over 70% in size
NPR2 antag: hNpr2 antagonism, selectivity versus Npr1; 67% of 1,400 active; AID 1347046; shares compounds with NPR1 antag; Potency, µM (top dose mostly 57.6 µM), inactives show at the highest dose activity change, negative = inhibition, usual class: inhibitors; HEK293 hNpr2 GloSensor cGMP luminescence, CNP-stimulated; calls by dose curve; further: nearly all actives have a fitted effect of over 70% in size
FLuc counter: counter-screen for Npr1 antagonists: firefly luciferase inhibitors; shares compounds with NPR1 antag; purified FLuc enzyme, luminescence, Km substrate; Potency, µM (series often up to 57.6 µM), without a hit: top-dose activity change, negative = inhibition, hits mostly inhibitors; 0.7% of 1,400 active; further: 0% is about no effect
GloSensor ctrl: counter-screen for Npr1 antagonists: GloSensor control cell line; shares compounds with NPR1 antag; HEK293 GloSensor cGMP, SNP-stimulated, luminescence; Potency, µM (titrated, usually from 57.6 µM), for inactives: top-dose activity change, negative = inhibition, most hits filed as inhibitors; 69% of 1,400 active; calls by dose curve; further: on the % scale 0 is the no-effect control and ±100 the full control effect; nearly all actives have a fitted effect of over 70% in size
Active calls of the source: *; i = inactive; ? = inconclusive; . = no result given; [ ] = another dose, or the depositor's remark. Unless noted, the call rests on the fitted dose curve; in most records, active means well fitted curve in the direction sought with a large enough effect; inconclusive means small, poorly fitted or top-dose-only effect, or another doubt; inactive means no such curve, though single readings can be large; an effect the other way counts as inactive or inconclusive. Potency means the concentration at half of the fitted maximal effect.

SMILES | HEK cytotox | GPT2 inh | FLuc inh | NPR1 antag | NIH3T3 tox | NPR1 antag cnf | NPR2 antag | FLuc counter | GloSensor ctrl
CN(Cc1cccnc1)c1nc2c(c(=O)[nH]1)CCN(Cc1ccc(Cl)cc1F)CC2 | ? | ? | i | 11.2µM* | ? | 15.3µM* | 17.2µM* | 3.8% | 9.68µM*
O=C(CN1CCCc2nc(-c3ccncc3)ncc2C1=O)N1CCc2ccccc2C1 | 35.5µM* | -6.8% | i | 8.91µM* | ? | 12.2µM* | 15.3µM* | 2.4% | 15.3µM*
Cc1nn2c(c1-c1ccccc1[S+](C)(=O)[O-])N(CCC(C)C)CCC2 | ? | 2.9%[88.5 µM] | i | 11.2µM* | ? | 3.14µM* | 8.86µM* | 0.1%[86.2 µM] | 3.14µM*
COc1ccc(CC(=O)Nc2ccc([C@@H](O)[C@H]3COCC(=O)N3Cc3ccc(C(F)(F)F)cc3)cc2)cc1 | 31.6µM* | -5.5% | i | -25.2% | ? | ? | -17.8% | -0.6% | -26.0%
CCCC1=Nc2cc(C(=O)NCCc3ccc(OC)c(OC)c3)ccc2Sc2ccccc21 | ? | i | i | ? | ? | ? | ? | 1.3% | ?
Cc1cc(N2CCC(NCc3noc(C)n3)CC2)nc(-c2ccccc2O)n1 | ? | 1.3% | i | -1.5% | ? | . | . | . | .
Cc1cc(=O)n(CC(=O)Nc2c(C)cccc2C)c(N(C)Cc2ccccc2)n1 | -26.6% | -2.5% | i | -0.5% | ? | . | . | . | .
COCCN1C(=O)[C@H]2CN(Cc3ccc(C(C)C)cc3)C[C@H]2C1=O | ? | 3.8% | i | -18.9% | -17.8% | . | . | . | .
O=C(C1CCC1)N1CCC2(CC1)CC(Cc1nc(C3CC3)no1)CCO2 (stereo not given) | ? | -6.1% | i | -17.3% | ? | . | . | . | .
COc1ccc(OC)c(CNC(=O)c2cccc3c2CCN3C(=O)c2ccc(F)cc2)c1 | ? | -12.4% | i | ? | ? | ? | ? | 3.7% | ?
COc1ccc(C(=O)NC[C@H]2O[C@H](Cc3cc(-c4ccccc4)on3)CC[C@@H]2O)cc1 | -28.6%[172 µM] | 0.2%[88.5 µM] | i | -15.1%[70.6 µM] | ? | . | . | . | .
Cn1ncc2c(C(=O)NCc3ccc(F)c(F)c3)cc(-c3ccsc3)nc21 | ? | i | . | . | ? | . | . | . | .
Cc1ncc2c(c1CNC(=O)c1ccc3cccnc3c1O)CCNC2 | -15.2% | ? | i | -1.0% | -20.2% | . | . | . | .
COc1c(C)cccc1C(=O)N1CCOC(c2ccc(Cl)c(Cl)c2)C1 (stereo not given) | ? | 2.6% | i | 10µM* | ? | 17.2µM* | 19.3µM* | -1.8% | 15.3µM*
O=C(c1ccc(F)c(Cl)c1)N1CCC(Cc2nc(-c3cnccn3)no2)CC1 | ? | i | i | ? | 31.6µM* | 21.7µM* | ? | -0.2% | 19.3µM*
OC1CC(c2cc(NCCOCc3ccc(Cl)cc3)ncn2)C1 (stereo not given) | ? | -0.7% | i | 11.2µM* | ? | 21.7µM* | ? | -2.7% | 21.7µM*
O=C(c1ccnc2ccccc12)N1CCC2(CC1)Nc1ccccc1NC2=O | ? | ? | i | ? | -45.8% | 21.7µM* | ? | 2.9% | 27.3µM*
CCOc1ccc(C(=O)N2CCC(Cc3nc(-c4cccc(OC)c4)no3)CC2)cc1 | ? | -7.7% | i | 7.08µM* | ? | 9.68µM* | 12.2µM* | -1.4% | 9.68µM*
CN1C(=O)c2cccn2CC1C(=O)O (stereo not given) | i | -12.6% | i | 3.2% | 0.7% | . | . | . | .
O=C1CC2(CCN([S+](=O)([O-])c3cccc(C(F)(F)F)c3)CC2)Oc2ccccc21 | ? | i | i | 0.0% | ? | . | . | . | .
CCc1ccc(CNC(=O)C2CCN(c3cc(C(F)(F)F)ncn3)CC2)cc1 | ? | i | i | 14.1µM* | ? | 21.7µM* | 17.2µM* | 4.0% | 13.7µM*
COCCO[C@H]1C(=O)N(C2CCN(C(=O)NC(C)(C)C)CC2)[C@H]1c1ccncc1 | i | i | i | 2.6% | -5.7% | . | . | . | .
Cc1cc(C(=O)N2CCC(OCC3CC3)C2)n(C)n1 (stereo not given) | -3.8% | -4.0% | i | 1.6% | i | . | . | . | .
O=C(CCC1CCCC1)N1CCC2(CC1)CC(N(C(=O)c1ccccc1)C1CC1)CCO2 (stereo not given) | ? | i | i | ? | ? | ? | -27.5% | 0.1% | ?
CC(C)(C)c1ccc(C(=O)N2CCC(c3n[nH]c(=O)n3Cc3ccc(F)cc3)CC2)cc1 | ? | i | i | 11.2µM* | ? | 24.3µM* | 21.7µM* | 1.8% | 21.7µM*
Fc1cccc(CN2CCC(Oc3ccc(-c4noc(C5CC5)n4)cc3)C2)c1 (stereo not given) | ? | i | i | 20µM* | ? | 27.3µM* | ? | 0.0% | ?
CCc1cccc(NC(=O)Cn2c(N(C)Cc3ccccc3)nc(C)cc2=O)c1 | ? | -4.6% | i | 8.91µM* | ? | 10.9µM* | 12.2µM* | 0.5% | 9.68µM*
CC(=O)Nc1ccc(CC(=O)N2CCC(C)(c3noc(C)n3)CC2)cc1 | -5.5% | i | i | -1.6% | 1.4% | . | . | . | .
CC1=C[C@@H](CN(C)Cc2cccnc2)[C@H](C(C)C)C[C@H]1Cc1nnc(-c2ccc([N+](=O)[O-])cc2)o1 | 22.4µM* | i | i | 20µM* | 15.8µM* | 15.3µM* | 17.2µM* | 0.8% | 12.2µM*
Cc1cc(C(=O)N(C)CC2CCCN(CCc3ccccc3F)C2)n[nH]1 (stereo not given) | 1.2% | ? | i | 3.3% | 0.1% | . | . | . | .

Screens (PubChem)
